Results: PubChem BioAssay
Several values for one entry are separate records, joined by “and”; a condition that tells them apart may be missing. Equal entries are not always repeated. Activity calls are given as the source filed them.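 The calls were made as follows, unless noted: active = mean z-score across replicates of 1.96 or higher in either the MELAS or the Rieske mutant cell line; inactive = the rest.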

Assays:
[1] = viability loss with induced miR-34 in A549 – imaging, A549 dox-inducible miR-34, nuclei and caspase counts, primary screen (AID 1347080;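 active = compounds whose cell count with miR-34 switched on is under 0.7 times the count with it off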); settings: A549 miR-34 inducible, Hoechst nuclei count, 48 h
[2] = MELAS cybrid and Rieske KO viability enhancers – cell-based, MELAS cybrids, Rieske KO mouse fibroblasts, CellTiter-Glo, primary screen (AID 1508586); settings: low glucose;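 also: z relative to plate mean and SD of compound and empty wells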
[3] = stronger effect = lower value, cell number ratio, induced over uninduced
[4] = measured here: relative caspase fold change +Dox/-Dox
[5] = measured here: total cells with miR-34 induction, stronger effect = lower value
[6] = measured here: total cells without miR-34 induction
[7] = MELAS cybrid survival, CellTiter-Glo 48 h, stronger effect = higher value
[8] = Rieske KO mouse fibroblast survival, CellTiter-Glo 72 h
Also: test concentration not given here.

Row | Structure (SMILES) | fold change [1, 3] | fold change [1, 4] | cell count [1, 5] | cell count [1, 6] | z-score [2, 7] | z-score [2, 8]
1 | CC(=O)OCC(=O)[C@]12N=C(C)O[C@@H]1C[C@H]1[C@@H]3CCC4=CC(=O)C=C[C@]4(C)[C@@H]3C(O)C[C@@]12C (stereo not given in full) | 0.954 (inactive) | 1.27 | 5010 | 5250 | -0.0832 (inactive) | -0.272
2 | Cc1[nH]nc2ccc(-c3cncc(OCC(N)Cc4ccccc4)c3)cc12 (stereo not given) | 1.1 (inactive) | 0.572 | 1470 | 1330 | 1.05 (inactive) | -3.52
3 | Cc1[nH]c2ccccc2c1CCNCc1ccc(C=CC(=O)NO)cc1 | 0.894 (inactive) | 0.866 | 1040 | 1160 | -0.232 (inactive) | -2.76
4 | CC(C)(O)C1CC[C@@](C)([C@@H]2C(O)C[C@@]3(C)[C@@H]4CC(OC5OC(CO)C(O)C(O)C5O)[C@H]5C(C)(C)C(OC6OCC(O)C(O)C6O)CC[C@@]56C[C@]46CC[C@]23C)O1 (stereo not given in full) | 0.936 (inactive) | 0.796 | 9300 | 9940 | -0.378 (inactive) | 0.478
5 | Oc1cc(O)cc(C=Cc2ccc(O)c(O)c2)c1 | 0.901 (inactive) | 0.971 | 9720 | 10800 | -0.345 (inactive) | 0.783
6 | CC(C=CC1=C(C)CCCC1(C)C)=CC=CC(C)=CC(=O)O | 0.957 (inactive) and 0.887 (inactive) | 0.963 and 0.861 | 6860 and 8040 | 7170 and 9070 | -0.296 (inactive) and 0.176 (inactive) | 0.231 and 0.975
7 | NC(Cc1cc(I)c(Oc2cc(I)c(O)c(I)c2)c(I)c1)C(=O)O (stereo not given) | 0.891 (inactive) | 1.04 | 8130 | 9130 | -0.238 (inactive) | -1.06
8 | CC(O)=C(C#N)C(=O)Nc1ccc(C(F)(F)F)cc1 | 0.904 (inactive) | 1.22 | 7860 | 8690 | -0.297 (inactive) | -0.28
9 | O=[N+]([O-])c1cn2c(n1)OCC(OCc1ccc(OC(F)(F)F)cc1)C2 (stereo not given) | 0.949 (inactive) | 0.871 | 6600 | 6960 | -0.338 (inactive) | 0.787
10 | Cc1onc(-c2c(Cl)cccc2Cl)c1C(=O)NC1C(=O)N2C1SC(C)(C)C2C(=O)O (stereo not given) | 0.869 (inactive) | 0.56 | 8500 | 9780 | -0.165 (inactive) | -0.146
11 | CCOC(=O)c1ccc(NC2CCCCC2)c(N)c1 | 0.937 (inactive) | 0.358 | 7670 | 8180 | -0.371 (inactive) | 0.61
12 | Cc1cn(C2OC(CO)C(O)C2F)c(=O)[nH]c1=O (stereo not given) | 0.93 (inactive) | 0.942 | 9750 | 10500 | -0.347 (inactive) | 0.612
13 | CNC(=O)C(Cc1ccccc1)NC(=O)C(CC(C)C)C(CSc1cccs1)C(=O)NO (stereo not given) | 0.843 (inactive) | 0.442 | 6630 | 7870 | 0.43 (inactive) | 1.14
14 | Cc1ccc(C2OC(CO)C(O)C(O)C2O)cc1Cc1ccc(-c2ccc(F)cc2)s1 (stereo not given) | 0.902 (inactive) | 0.772 | 9160 | 10100 | -0.448 (inactive) | 0.478
15 | Cn1nc(C(C)(C)C)cc1C(=O)NC(Cc1cccc(Cl)c1)C(=O)NCC#N (stereo not given) | 0.927 (inactive) | 0.462 | 7540 | 8140 | 0.131 (inactive) | 0.0966
16 | FC(F)(F)c1ccc(C=Cc2nc(COc3ccc(CCCCn4ccnn4)cc3)co2)cc1 | 0.766 (inactive) | 1.23 | 4190 | 5470 | -0.189 (inactive) | -0.508
17 | COc1cc(-c2cc(-c3cccc(O)c3)cnc2N)cc(OC)c1OC | 0.804 (inactive) | 0.388 | 5380 | 6700 | -0.34 (inactive) | -0.00175
18 | C=C1C(=CC=C2CCC[C@]3(C)C(C(C)CCCC(C)C)CC[C@@H]23)CC(O)CC1O (stereo not given in full) | 0.908 (inactive) | 0.753 | 6380 | 7020 | 0.162 (inactive) | 0.335
19 | C[C@]1(C(=O)Nc2ccc(F)nc2)CCCN1c1nc(Nc2cc(C3CC3)[nH]n2)c2cccn2n1 | 1.01 (inactive) | 0.776 | 2100 | 2080 | -0.348 (inactive) | -2.24
20 | CCOc1nc2cccc(C(=O)O)c2n1Cc1ccc(-c2ccccc2-c2noc(=O)[nH]2)cc1 | 0.988 (inactive) | 0.55 | 8580 | 8680 | -0.267 (inactive) | -0.0268

Row | Structure (SMILES) | fold change [1, 3] | fold change [1, 4] | cell count [1, 5] | cell count [1, 6] | z-score [2, 7] | z-score [2, 8]
21 | CC(=O)C1=C(O)C=C2Oc3c(C(C)=O)c(O)c(C)c(O)c3[C@]2(C)C1=O | 0.866 (inactive) | 1.11 | 5890 | 6800 | -0.25 (inactive) | 0.769
22 | O=C(NCc1ccc(Oc2ccccc2)cc1)c1nc(-c2cc(Br)c(O)c(Br)c2)no1 | 0.903 (inactive) | 0.842 | 7380 | 8170 | -0.2 (inactive) | -0.275
23 | COCC(=O)NCC=Cc1ccc2ncnc(Nc3ccc(Oc4ccc(C)nc4)c(C)c3)c2c1 | 0.862 (inactive) | 1.21 | 5970 | 6930 | -0.531 (inactive) | 1.09
24 | O=C(O)c1ccc(N2C(=O)C(=Cc3ccc(-c4ccc([N+](=O)[O-])cc4)o3)C=C2c2ccccc2)cc1 | 0.852 (inactive) | 1.02 | 7620 | 8950 | -0.417 (inactive) | 0.868
25 | CC(NC(=O)Cc1cc(F)cc(F)c1)C(=O)NC(C(=O)OC(C)(C)C)c1ccccc1 (stereo not given) | 0.856 (inactive) | 0.819 | 7300 | 8530 | -0.187 (inactive) | 0.801
26 | CCC(C)C(=O)OC1CCC=C2C=CC(C)C(CCC3CC(O)CC(=O)O3)[C@H]21 (stereo not given in full) | 0.904 (inactive) | 0.982 | 4680 | 5180 | -0.482 (inactive) | -0.195
27 | O=C(C=Cc1ccc(O)c(O)c1)OCCc1ccccc1 | 1.02 (inactive) | 0.387 | 7430 | 7300 | -0.587 (inactive) | -2.25
28 | NC1CCCN(c2c(C=C3SC(=O)NC3=O)cccc2-c2ccccc2)C1 (stereo not given) | 0.91 (inactive) | 0.316 | 8290 | 9110 | -0.282 (inactive) | 0.224
29 | CC(C)Oc1ccc(C(=O)NC(CNC(=O)CN(C)C)Cc2ccc(-c3cn4cccc(C(C)O)c4n3)cc2)cc1Cl (stereo not given) | 1 (inactive) | 0.389 | 1600 | 1590 | 1.36 (inactive) | -2.78
30 | CC(Oc1cc(-n2cnc3ccc(CN4CCN(C)CC4)cc32)sc1C(N)=O)c1ccccc1C(F)(F)F (stereo not given) | 1.2 (inactive) | 0.688 | 1290 | 1080 | 0.375 (inactive) | 1.78
31 | CC1(C)CCC[C@@]2(C)[C@H]3CC(=O)O[C@]3(C)CC[C@@H]12 | 0.913 (inactive) | 0.659 | 9360 | 10200 | -0.354 (inactive) | 1.06
32 | OC(CNCC(O)[C@H]1CCc2cc(F)ccc2O1)[C@@H]1CCc2cc(F)ccc2O1 (stereo not given in full) | 0.966 (inactive) | 0.954 | 6580 | 6810 | 1.33 (inactive) | 0.256
33 | OCC(O)C(O)C(O)C(O)CO (stereo not given) | 0.977 (inactive) and 0.927 (inactive) | 0.781 and 0.815 | 7830 and 9620 | 8020 and 10400 | -0.426 (inactive) and -0.241 (inactive) | -0.124 and 0.173
34 | COc1cc(O)cc(C2CC(=O)c3c(O)cc(OC4OC(CO)C(O)C(O)C4OC4OC(C)C(O)C(O)C4O)cc3O2)c1 (stereo not given) | 0.921 (inactive) | 0.443 | 8090 | 8790 | -0.19 (inactive) | -0.0453
35 | NC(=O)NN=Cc1ccc([N+](=O)[O-])o1 | 0.88 (inactive) | 0.871 | 7280 | 8270 | -0.0834 (inactive) | -0.616
36 | COc1cc(C2c3cc4c(cc3C(OC3OC5COC(c6cccs6)OC5C(O)C3O)C3COC(=O)[C@H]23)OCO4)cc(OC)c1O (stereo not given in full) | 1.06 (inactive) | 0.936 | 1550 | 1460 | 0.486 (inactive) | 0.638
37 | Cc1c(CN2CCN(C(=O)C(C)O)CC2)sc2c(N3CCOCC3)nc(-c3cnc(N)nc3)nc12 (stereo not given) | 1.11 (inactive) | 0.549 | 2480 | 2230 | 2.06 (active) | -2.39
38 | CC(=O)OCC(=O)[C@]1(O)CC[C@H]2[C@@H]3CCC4=CC(=O)CC[C@]4(C)[C@@H]3C(=O)C[C@@]21C | 0.938 (inactive) | 0.685 | 9630 | 10300 | -0.429 (inactive) | -0.073
39 | CCC1OC(=O)CC(O)C(C)C(O[C@H]2OC(C)C(O[C@H]3C[C@@](C)(O)C(O)C(C)O3)C(N(C)C)C2O)C(CC=O)CC(C)C(=O)C=CC(C)=CC1COC1OC(C)C(O)C(OC)C1OC (stereo not given in full) | 0.9 (inactive) | 0.768 | 8760 | 9740 | -0.254 (inactive) | -0.134
40 | O=C(O)C1=COC(OC2OC(CO)C(O)C(O)C2O)[C@@H]2C(CO)=CC[C@H]12 (stereo not given in full) | 0.954 (inactive) | 1.02 | 9820 | 10300 | -0.392 (inactive) | 0.447
